Calls of active or inactive are those of the source.
Assay: plasmodial surface anion channel blockers, osmotic lysis – cell-based, P. falciparum Indochina, OD700, 2 h, primary screen (AID 1155);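 further: lysis reports solute entry through the parasite surface anion channel PSAC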
Conditions: P. falciparum Indochina infected erythrocytes, higher = more signal, called active from +8 up or from −8 down

Structure (SMILES) | z-score
CC[C@@H]1C=C(C(=O)O)[C@H](c2ccc(Br)cc2)N1S(=O)(=O)c1ccc(C)cc1 | 1.06 (inactive)
O=C1c2ccccc2[C@](Cc2ccccc2I)(C(=O)NCCN2CCOCC2)[C@H](c2ccc(CO)cc2)N1Cc1ccccc1Cl | 1.47 (inactive)
COC(=O)[C@@]1(Cc2ccc(OC)cc2)[C@H]2c3cc(C(=O)N4CCCC4)n(CCN4CNCC4=O)c3C[C@H]2CN1C(=O)c1ccccc1 | 0.0621 (inactive)
COC(=O)[C@@]1(Cc2ccc(OC)cc2)[C@@H]2C(=CC(=O)[C@H]2CC(=O)C(=O)N2CCCC2)CN1C(=O)c1ccccc1 | 0.368 (inactive)
C=CCNC(=O)[C@@H]1[C@H]2C(=O)O[C@H](c3ccccc3)[C@H](c3ccccc3)N2[C@H](c2ccc(O)cc2)[C@@]12C(=O)N(C(=O)OCCOC)c1ccc(C#CCNC(N)=O)cc12 | -0.836 (inactive)
Cc1ccc(S[C@]2(C(=O)NCCCN(C)C)CC(=O)N(Cc3cc(C(F)(F)F)cc(C(F)(F)F)c3)[C@@H]2c2ccc(CO)cc2)cc1 | 0.0808 (inactive)
COc1ccc([Si](C)(C)[C@H]2[C@H](CCO)O[C@@]3(C(=O)N(Cc4ccc(N(C=O)c5ccccc5)cc4)c4ccccc43)[C@@H]2C)cc1 | 5.72 (inactive)
[N-]=[N+]=Nc1ccccc1[C@H]1OC(c2ccc(OCCCO)cc2)=N[C@@]1(CCS(=O)(=O)c1ccccc1)C(N)=O | 28.1 (active)
NC(=O)NCC#Cc1ccc2c(c1)[C@]1(C(=O)N2)[C@H](c2ccccc2OCCO)N2[C@H](c3ccccc3)[C@H](c3ccccc3)OC(=O)[C@H]2[C@@H]1C(=O)Nc1nc2ccccc2s1 | 1.36 (inactive)
CCCC=C(CCC)[C@@H](NC(=O)c1cccs1)c1ccc(C(F)(F)F)cc1 | -0.119 (inactive)
CN(C)C(=O)[C@]1(Cc2ccccc2N=[N+]=[N-])N=C(c2ccc(OCCCO)cc2)O[C@@H]1c1ccccc1N=[N+]=[N-] | 25.6 (active)
COC(=O)[C@@]1(Cc2ccc(OC)cc2)[C@H]2c3cc(C(=O)N(C)C)n(Cc4ccccn4)c3C[C@H]2CN1C(=O)c1ccccc1 | 0.463 (inactive)
COC(=O)[C@@]1(Cc2ccc(F)cc2)[C@H]2c3cc(C(=O)N4CCCC4)n(CCCNc4ncc(C(F)(F)F)cc4Cl)c3C[C@H]2CN1C(=O)c1ccccc1 | 0.852 (inactive)
O=C(CS)NCCCCCCNC(=O)[C@@H]1C[C@@H]2C(=O)NCC(=O)N2[C@@H]1c1cccc(OCCO)c1 | 0.156 (inactive)
CCOC(=O)C[C@H]1[C@H](OC(=O)c2ccccc2-c2ccccc2)[C@@H](NC(=O)CC(C)C)c2cc(OCCCO)ccc2N1C(=O)Cc1ccc(OC)cc1 | 0.317 (inactive)
COc1ccc([C@H]2OC[C@@H]3C[C@@H](Cc4ccccc4)C(=O)N32)cc1 | 0.0371 (inactive)
COc1ccc(CCNC(=O)[C@@]2(C)c3ccccc3C(=O)N(C(C)C)[C@H]2c2ccc(CO)cc2)cc1 | 0.133 (inactive)
C=CCOC(=O)[C@@H]1[C@H]2C(=O)O[C@H](c3ccccc3)[C@H](c3ccccc3)N2[C@H](c2ccc(OCCOC(=O)[C@@H]3C[C@@H]4C(=O)NCC(=O)N4[C@@H]3c3ccc(O)cc3)cc2)[C@@]12C(=O)Nc1ccc(I)cc12 | 0.553 (inactive)
O=C1C[C@@](C(=O)NCCN2CCOCC2)(c2ccc([N+](=O)[O-])cc2)[C@@H](c2ccc(CO)cc2)N1CC12CC3CC(CC(C3)C1)C2 | 1.23 (inactive)
COCCOC(=O)N1C(=O)[C@@]2(c3cc(C#CCC(C(=O)OC)C(=O)OC)ccc31)[C@H](C(=O)Nc1nc3ccccc3s1)[C@H]1C(=O)O[C@H](c3ccccc3)[C@H](c3ccccc3)N1[C@@H]2c1ccccc1OCCO | 2.85 (inactive)
COC(=O)[C@@]1(Cc2ccccc2)[C@H]2c3cc(C(=O)N(C)C)n(Cc4ccsc4Br)c3C[C@H]2CN1C(=O)c1ccccc1 | 1.07 (inactive)
CC1CC/C=C\[C@H]2OC34C=CCN(C(C)(C)C)C(=O)[C@H]3N(CCO)C(=O)[C@@H]4C2C(=O)O1 (some centres undefined) | 0.518 (inactive)
C=C(CCCC)/C(=C/C[C@@H](OC(C)=O)c1ccc(OCCO)cc1)c1cnc2ccccc2c1 | 6.92 (inactive)
CC(C)C(O)C1C=CC2C(=O)N(c3ccccc3)C(=O)C2N1Nc1ccc([N+](=O)[O-])cc1 (centres undefined) | 1.48 (inactive)
